# PubChem BioAssay (NCI)
# The panel holds about 83,000 compounds, 20% with a hit somewhere; the sample as a whole holds those more often.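 The test compound was applied at a single concentration to cells in 96-well plates for 48 hours, and percent growth was recorded.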 Unmarked numbers belong to inactive results. Activity calls are given as the source filed them. Rule for the calls: active = growth percent below 10; inactive = the rest.
# Experiments:
# Assay in all cases: NCI-60 one-dose screen, 48 h (100 = growth as untreated, 0 = no growth, -100 = all killed)
# Conditions in all cases: 10 µM unless noted
# NCI-H23 lung = test system: NCI-H23 lung
# NCI-H226 lung = test system: NCI-H226 lung
# NCI-H322M lung = test system: NCI-H322M lung
# HOP-62 NSCLC = test system: HOP-62 NSCLC
# NCI-H460 lung = test system: NCI-H460 lung
# HOP-92 NSCLC = test system: HOP-92 NSCLC
# NCI-H522 lung = test system: NCI-H522 lung
# A549/ATCC NSCLC = test system: A549/ATCC NSCLC
# 786-0 renal = test system: 786-0 renal
# COLO 205 colon = test system: COLO 205 colon
# DU-145 prostate = test system: DU-145 prostate
# K-562 leukemia = test system: K-562 leukemia
# MALME-3M melanoma = test system: MALME-3M melanoma
# MDA-MB-231 breast = test system: MDA-MB-231 breast
# RXF 393 renal = test system: RXF 393 renal
# SF-268 CNS = test system: SF-268 CNS
# SF-295 CNS = test system: SF-295 CNS
# SF-539 CNS = test system: SF-539 CNS
# UACC-257 melanoma = test system: UACC-257 melanoma
# M14 melanoma = test system: M14 melanoma
Compound,growth (NCI-H23 lung),growth (NCI-H226 lung),growth (NCI-H322M lung),growth (HOP-62 NSCLC),growth (NCI-H460 lung),growth (HOP-92 NSCLC),growth (NCI-H522 lung),growth (A549/ATCC NSCLC),growth (786-0 renal),growth (COLO 205 colon),growth (DU-145 prostate),growth (K-562 leukemia),growth (MALME-3M melanoma),growth (MDA-MB-231 breast),growth (RXF 393 renal),growth (SF-268 CNS),growth (SF-295 CNS),growth (SF-539 CNS),growth (UACC-257 melanoma),growth (M14 melanoma)
COc1cc(Cn2cc3c(c2)-c2onc(CO)c2CC3)cc(OC)c1OC,92.7%,81.5%,85.1%,85.7%,93.6%,67%,87.7%,99.8%,90.9%,107%,103%,78.5%,79.7%,103%,95.8%,96%,92.1%,96.8%,93.2%,85.8%
C=CC(=O)NC(=O)Nc1ccccc1Cl,103%,94.2%,90.2%,89.8%,102%,86.2%,6.09% (active),75.4%,74.3%,88.9%,48.4%,41.2%,83%,72.4%,88.7%,96.7%,101%,72.3%,71.9%,70%
CCCCCC/C=N/Nc1ccc([N+](=O)[O-])cn1,98.3%,99.1%,98.7%,87.8%,112%,104%,78.2%,90.6%,94.7%,98%,103%,96.7%,98.1%,98.7%,104%,103%,95.3%,93.7%,88.7%,90.4%
Fc1ccc(/C=N/n2c(-c3cc(Cl)cc(Cl)c3Cl)nn(CNc3ccc(Cl)nn3)c2=S)cc1,86.3%,97.1%,94.9%,82.4%,112%,49.5%,82.8%,99.3%,85.5%,100%,121%,85.8%,103%,83.3%,97%,105%,121%,97.6%,98.1%,85.6%
C=C1C(=O)O[C@H]2[C@H]1CC/C(COC(=O)OC/C1=C/CC[C@@]3(C)O[C@H]3[C@H]3OC(=O)[C@@H](CN(C)C)[C@@H]3CC1)=C\CC[C@@]1(C)O[C@@H]21,47.6%,-49.6% (active),88%,89.2%,80.1%,-51.8% (active),-48.5% (active),73.4%,-49.7% (active),-43.2% (active),15.3%,1.85% (active),-34.7% (active),-10.4% (active),-81.5% (active),63.1%,94.7%,-12.1% (active),-28% (active),-22.9% (active)
COc1ccccc1P(c1ccccc1OC)c1ccccc1OC,250%,105%,87.5%,113%,94.8%,70%,92.4%,82.2%,106%,87.1%,109%,107%,104%,101%,102%,109%,97.3%,101%,78.1%,101%
COc1ccc(C(=O)NC(=O)Nc2ccc3c(c2)NC(=O)/C3=C\c2[nH]c(C)c(C(=O)O)c2C)cc1,18.1%,83.9%,94.2%,96.2%,100%,-1.09% (active),7.54% (active),98%,16.8%,88.1%,71.1%,79.3%,41.9%,86.8%,49.1%,61.4%,105%,72.9%,107%,90.5%
NC(=S)NNC1CCCCC1,97.6%,91.1%,87.7%,83.2%,104%,88.7%,72.3%,74.5%,99.3%,100%,109%,87.6%,97.3%,92.1%,107%,97.4%,96.4%,96.4%,80.1%,98.4%
O=C(/C=C/c1ccco1)c1cccc(Nc2nc(Nc3ccccc3)nc(Nc3ccccc3)n2)c1,57.6%,99.5%,34.6%,86.5%,8.52% (active),49.1%,78.6%,20.1%,44%,62.3%,95%,64.4%,110%,67.9%,34.5%,92.9%,61.5%,94.4%,101%,92.1%
CCCCOc1c(N)cccc1C(=O)OCCN(CC)CC,97.1%,99.8%,80.7%,104%,105%,95.7%,76.5%,97.4%,102%,109%,103%,80.4%,100%,99.3%,100%,95.1%,103%,104%,100%,99.5%
CCc1cccc(C)c1NC(=O)c1sc2nc3c(cc2c1N)CCCCC3,45.3%,50.7%,41.4%,36.9%,13.3%,72.2%,-9.98% (active),32.9%,44.8%,7.73% (active),13.2%,9.14% (active),47%,35.6%,11.6%,56.5%,27%,11.1%,71.7%,3.86% (active)
O=C(Nc1cccc(-n2ccc3c(NC(=O)c4ccccc4)ncnc32)c1)Nc1ccc(Cl)c(C(F)(F)F)c1,31.9%,55.1%,60.2%,56.8%,14.4%,29.2%,11.8%,28.3%,53.2%,20.9%,42.2%,13.6%,46.5%,42.3%,14.6%,38.1%,14.2%,39.1%,36%,28.1%
CCN(CC)CCNCC(O)Cc1ccc(OC)cc1 (stereo not given),103%,90.5%,91.4%,102%,107%,81.4%,66.1%,96%,98.5%,111%,110%,105%,113%,105%,103%,107%,104%,106%,86.1%,104%
